The panel holds about 83,000 compounds, 20% with a hit somewhere; the sample as a whole holds those more often.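 How to read the values: 0–100, growth inhibition (40 = 60% inhibited); 0, no net growth; -100 to 0, cell death (-40 = 40% of starting cells died; -100 = all dead).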 The source made the active and inactive calls.
Each molecule was assayed on NCI/ADR-RES ovarian (assay: NCI-60 one-dose screen, 48 h (100 = growth as untreated, 0 = no growth, -100 = all killed)). Conditions: 10 µM unless noted.
Protocol: Growth inhibition of the NCI/ADR-RES human […] tumor cell line is measured as a screen for anti-cancer activity. Cells are grown in 96 well plates and exposed to the test compound for 48 hours. Compounds are tested at a single concentration, which is 10^-5 M for most compounds. The reported endpoint is percent growth (GI% or GIPRCNT), where numbers from 0 - 100% represent growth inhibition, and numbers from -100% - 0 represent cell death. For example, a value of 40 represents 60% growth inhibition. A value of 0 means no net growth occurred over the course of the experiment. A value of -40 indicates 40% of cells at the beginning of the experiment died by the end of the experiment. A value of -100 means all cells are dead at the end of the experiment.
NCI-60 Human Tumor Cell Lines Screen was performed using the standard one-dose NCI protocol, which is described in more detail at https://dtp.cancer.gov/discovery_development/nci-60/default.htm.
Compounds with GIPRCNT values below 10 were considered active. Activity score was based on GIPRCNT using the following formula: […]
Score is 0 for GIPRCNT values of 100 or above, 50 for GIPRCNT values of 0, and 100 for GIPRCNT values of -100.
`N#CC1=C(N)Oc2c(cnn2-c2ccc([N+](=O)[O-])cc2[N+](=O)[O-])C1c1ccccc1` (stereo not given) was tested, and the growth was 101% (inactive).
With `CCCCCOc1ccc(/C=N/Nc2cc(C)nc3ccc(Cl)cc23)cc1` the growth was 53.5% (inactive).
In the case of `O=S(=O)(NCCNc1nccc(-c2c(-c3cccc(O)c3)nc3occn23)n1)c1ccc(Cl)cc1`, the growth was 109% (inactive).
For `CCOc1ccc(/C=N/Nc2cc(C)nc3ccc(Br)cc23)cc1`, the growth was 81.8% (inactive).
With `NC(=O)CSSCC(N)=O` the growth was 105% (inactive).
For `CC1(C)NCCC[C@]2(C)[C@H]3CC(=O)[C@H]4[C@@H]5C[C@](C)(CO)CC[C@]5(C)CC[C@@]4(C)[C@]3(C)CC[C@@H]12`, the growth was 105% (inactive).
With `NS(=O)(=O)c1ccc(CCN2C(=O)C=CC2=O)cc1` the growth was 99.6% (inactive).
`COc1ccc(C(=O)c2cc(C)c(OC)c(C)c2)c(OC)c1N(C(=O)CCl)C(=O)CCl` was tested, and the growth was -37.1% (active).
`O=S(=O)(NCCNc1nccc(-c2c(-c3cccc(F)c3)nc3sccn23)n1)c1ccccc1` was tested, and the growth was 46.3% (inactive).
With `O=[N+]([O-])c1ccc(N=Nc2cc(S(=O)(=O)O)c3cccc(S(=O)(=O)O)c3c2O)cc1` the growth was 104% (inactive).
For `COc1cc(F)c(/C=C/c2cc(/C=C/c3cc(OC)c(OC)cc3F)on2)cc1OC`, the growth was 89.3% (inactive).
With `Cn1ccnc1C(=O)/C=C/c1ccc(CC(=O)NC2CCCCC2)cc1` the growth was 75.9% (inactive).
With `CC1(C)CC(O)CCCCCCOc2c(CN)cccc2NC(=O)c2nc(cnc2N)-c2ccc(cc2)S1(=O)=O` (stereo not given) the growth was 67.1% (inactive).
`CC(=O)Nc1cccc(-c2ccc3c(c2)NC(=O)/C3=C\c2ccc[nH]2)c1` was tested, and the growth was 49.6% (inactive).
For `CC(=O)OC[C@]12CC[C@@H](C(=O)CBr)[C@@H]1[C@H]1CC[C@@H]3[C@@]4(C)CC[C@H](OC(C)=O)C(C)(C)[C@@H]4CC[C@@]3(C)[C@]1(C)CC2`, the growth was 110% (inactive).
`Nc1nc(Nc2ccccc2SSc2ccccc2Nc2nc(N)nc(-c3ccc(C(F)(F)F)cc3)n2)nc(-c2ccc(C(F)(F)F)cc2)n1` was tested, and the growth was 56.4% (inactive).
In the case of `Cc1cccc(NC(=O)Nc2ccc(-c3ccc4c(c3)NC(=O)/C4=C\c3ccc[nH]3)cc2)c1`, the growth was 93.8% (inactive).
With `OCc1cnccc1NCCCCOc1ccc(Oc2ccccc2)cc1` the growth was 65.8% (inactive).
`CNC(=O)c1cccc(Cn2nc(C)c(NC(=O)c3ccc(COc4ccc(C(F)(F)F)cc4C)cc3)c2C)n1` was tested, and the growth was 33.4% (inactive).
For `Oc1ccc(C2c3ccccc3Oc3ccccc32)c2cccnc12`, the growth was 7.48% (active).
With `COc1cccc(-c2nc3occn3c2-c2ccnc(NCCNS(=O)(=O)c3cccc4ccccc34)n2)c1` the growth was 98.8% (inactive).
`C#CCNC(=O)[C@]1(C)CC[C@]2(C)CC[C@@H]3C(=CC[C@H]4[C@@]3(C)CC[C@H]3C(C)(C)C(=O)CC[C@]43C)[C@@H]2C1` was tested, and the growth was 94.2% (inactive).
With `N#C/C(=C\c1ccc([N+](=O)[O-])s1)c1nc2cc(Br)ccc2s1` the growth was -28.5% (active).
`O=C1c2ccccc2C(=O)c2c([N+](=O)[O-])ccc(Cl)c21` was tested, and the growth was 92.4% (inactive).
With `CCOC(=O)c1ccc2c(c1)ncn2-c1ccc(NC(=O)Nc2cccc(C)c2)cc1` the growth was 72.2% (inactive).
`CCOC(=O)[C@@H]1CCCN(S(=O)(=O)c2ccc(S(=O)(=O)N(CC)CC)c(F)c2)C1` was tested, and the growth was 47.2% (inactive).
`CN1CCN(c2ccc(NC3=C(Cl)C(=O)c4ncccc4C3=O)cc2C(F)(F)F)CC1` was tested, and the growth was 81.9% (inactive).
For `CCCCOc1ccc(/C(C)=N/Nc2cc(C)nc3ccc(Br)cc23)cc1`, the growth was 99.2% (inactive).
`CCCCCCCCCCCCCCCC[N+]1(C)CCN(SN2CC[N+](C)(CCCCCCCCCCCCCCCC)CC2)CC1` was tested, and the growth was 96.3% (inactive).
`Cn1ccnc1C(=O)/C=C/c1ccc(CC(=O)Nc2ccc(Cl)cc2)cc1` was tested, and the growth was 10.8% (inactive).
In the case of `Cn1nc(CC#N)c2c(=N)n(N)cnc21`, the growth was 113% (inactive).
With `COc1cccc2c1c1nc3cc(C)c(C)cc3nc1n2CCN(C)C` the growth was 25.1% (inactive).
`Cc1ccc(-c2csc(NC(=O)CSc3nc(-c4ccccc4)cc(=O)[nH]3)n2)cc1` was tested, and the growth was 93.4% (inactive).
In the case of `COCc1cnccc1NC1CCCCCC1`, the growth was 100% (inactive).
For `COc1ccc(-c2nc(S(=O)(=O)c3ccccc3)c(S(=O)CC(=O)N3CCC(C)CC3)o2)cc1` (stereo not given), the growth was 59.7% (inactive).
For `CCCCN1C=CCN(CCCC)C1`, the growth was 108% (inactive).
For `COc1cc(OC)cc(C(=O)C[n+]2cccc3cc[nH]c32)c1`, the growth was 101% (inactive).
For `CCOC(=O)c1cc(C(=O)c2ccc(Br)cc2)n2ccc(/C=C/c3cc[n+](CC(=O)c4ccc(OC)cc4)cc3)cc12`, the growth was 87.5% (inactive).
`C[C@H](c1nc2ccc(N)cc2[nH]1)[C@H]1CC[C@H]2[C@@H]3CCC4=CC(=O)CC[C@]4(C)[C@H]3CC[C@]12C` was tested, and the growth was 89% (inactive).
With `CC(=O)CCC(=O)OCc1cc(=O)c(O)co1` the growth was 98.3% (inactive).
